Compounds without any hit were thinned out: in the full panel of roughly 79,000, 15% have a hit. Activity calls are given as the source filed them. Cut-off read from the data, not from the text of the source: active = growth inhibition above about 70%; inactive = the rest.
Tests used:
[1] = NCI Yeast Anticancer Drug Screen. Data for the rad52 strain (AID 147);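 note: 0% = growth of vehicle-treated control cultures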; conditions: S. cerevisiae rad52 mutant growth inhibition, hits give high values
In short: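 Measured: yeast growth inhibition. System: strain with a defined DNA damage repair alteration. Reference: vehicle-treated control cultures.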

[2] = NCI Yeast Anticancer Drug Screen. Data for the wt1 strain (AID 149);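 note: 0% = growth of vehicle-treated wt1 cultures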; conditions: S. cerevisiae wt1 strain (SPY 50644) growth inhibition, hits give high values
In short: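 The wt1 strain was treated with compounds, and growth was compared with vehicle-treated cultures to give inhibition.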

[3] = NCI Yeast Anticancer Drug Screen. Data for the rad50EPP+ strain (AID 151);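 note: 0% = growth of vehicle-treated control cultures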; conditions: S. cerevisiae rad50 mutant strain, hits give high values
In short: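 One strain with a rad50 alteration (rad50EPP+) was compound-treated, its growth then compared to that of vehicle controls.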

[4] = NCI Yeast Anticancer Drug Screen. Data for the mgt1 strain (AID 153); conditions: S. cerevisiae mgt1 mutant growth inhibition, hits give high values
In short: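 After exposure of the mgt1 yeast mutant to compound, growth was measured and reported as inhibition compared with vehicle controls.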

[5] = NCI Yeast Anticancer Drug Screen. Data for the rad50 strain (AID 155);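 note: 0% = growth of vehicle-only cultures of the same strain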; conditions: S. cerevisiae rad50 strain growth inhibition, hits give high values
In short: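 Cells are treated with compound, grown, and their growth is then scored against vehicle-only cultures of the same repair-deficient yeast strain.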

[6] = NCI Yeast Anticancer Drug Screen. Data for the mec2-1 strain (AID 157); conditions: S. cerevisiae mec2-1 strain, hits give high values
In short: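 Test agents were screened against the mec2-1 yeast strain, with defined DNA repair or cell cycle alteration. Growth was scored as inhibition against vehicle-only controls.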

[7] = NCI Yeast Anticancer Drug Screen. Data for the rad14 strain (AID 159);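 note: 0% = growth of vehicle-treated control cultures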; conditions: S. cerevisiae rad14 strain growth inhibition, hits give high values
In short: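 Readout: yeast growth inhibition, referenced to vehicle-only cultures. Strain bears a defined alteration in DNA damage repair.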

[8] = NCI Yeast Anticancer Drug Screen. Data for the sgs1 mgt1 strain (AID 161);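 note: 0% = growth of cultures given vehicle only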; conditions: S. cerevisiae sgs1 mgt1 strain, hits give high values
In short: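 Test agents were incubated with a DNA-repair-mutant yeast strain. Growth was then read and compared against vehicle-treated controls.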

[9] = NCI Yeast Anticancer Drug Screen. Data for the CLN2oe strain (AID 163);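 note: 0% = growth of vehicle-only control cultures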; conditions: S. cerevisiae CLN2oe strain, hits give high values
In short: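 Here, growth inhibition in a cell-cycle-altered yeast strain after compound exposure was quantified against vehicle control growth.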

[10] = NCI Yeast Anticancer Drug Screen. Data for the cln2 rad14 strain (AID 165);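 note: 0% = growth equal to vehicle treated cultures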; conditions: S. cerevisiae cln2 rad14 strain, hits give high values
In short: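 Growth of compound-exposed yeast (cln2 rad14 genotype) measured and expressed as inhibition relative to vehicle.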

[11] = NCI Yeast Anticancer Drug Screen. Data for the bub3 strain (AID 167); conditions: S. cerevisiae bub3 mutant strain, hits give high values
In short: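 Part of a panel of yeast mutants defective in DNA damage repair or cell cycle regulation. Each strain is grown with compound, and inhibition is calculated relative to solvent-treated cultures.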

[12] = NCI Yeast Anticancer Drug Screen. Data for the wt2 strain (AID 169);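 note: 0% = growth of vehicle-treated yeast cultures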; conditions: S. cerevisiae wt2 strain growth inhibition, hits give high values
In short: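 Genetically defined yeast strains from a DNA-repair/cell-cycle panel were used. Compound-exposed yeast growth was measured, and the inhibition was calculated relative to vehicle treatment.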

[13] = NCI Yeast Anticancer Drug Screen. Data for the sgs1 strain (AID 173);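 note: 0% = growth of vehicle-only control cultures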; conditions: S. cerevisiae sgs1 mutant, hits give high values
In short: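 Relative growth inhibition, referenced to vehicle, was determined in a yeast strain with a defined alteration affecting DNA damage repair or cell cycle control after compound exposure.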

[14] = NCI Yeast Anticancer Drug Screen. Data for the mlh1 rad18 strain (AID 175); conditions: S. cerevisiae mlh1 rad18 strain growth inhibition, hits give high values
In short: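 In this whole-cell yeast screen, a strain with altered DNA damage repair is challenged with compound, and its growth is measured against matched vehicle-treated controls.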

[15] = NCI Yeast Anticancer Drug Screen. Data for the rad18 strain (AID 177); conditions: S. cerevisiae rad18 mutant growth inhibition, hits give high values
In short: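 Screen uses a yeast strain with a defined lesion in DNA damage repair; compound effect is read as loss of growth compared to untreated vehicle cultures.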

[16] = at 5.0 µM (retest, dose inferred, filed as 0.5)
[17] = at 50.0 µM (retest, dose inferred, filed as 5.0)

Measured: growth inhibition

c1ccc2c(OCC3CO3)cccc2c1 (stereo unspecified)
inactive: [1]; at 1.2 µM 3% | [1]; at 3.7 µM 12% | [1]; at 11.0 µM 45% | [2]; at 1.2 µM -2% | [2]; at 3.7 µM 0% | [2]; at 11.0 µM 0% | [2]; at 33.0 µM 4% | [2]; at 100.0 µM 18% | [3]; at 1.2 µM 9% | [3]; at 3.7 µM 30% | [4]; at 1.2 µM -1% | [4]; at 3.7 µM -1% | [4]; at 11.0 µM 0% | [4]; at 33.0 µM 4% | [4]; at 100.0 µM 32% | [5]; at 1.2 µM 0% | [5]; at 3.7 µM 12% | [5]; [16] 36% | [5]; at 11.0 µM 66% | [6]; at 1.2 µM 1% | [6]; at 3.7 µM 4% | [6]; [16] 6% | [6]; at 11.0 µM 10% | [6]; at 33.0 µM 32% | [6]; at 50.0 µM 49.3% | [7]; at 1.2 µM -1% | [7]; at 3.7 µM -3% | [7]; at 11.0 µM 1% | [7]; at 33.0 µM 17% | [8]; [16] 50% | [9]; at 1.2 µM -4% | [9]; at 3.7 µM -3% | [9]; at 11.0 µM -2% | [9]; at 33.0 µM 2% | [9]; at 100.0 µM 4% | [10]; [16] 3% | [10]; at 50.0 µM 63.8% | [11]; at 1.2 µM -3% | [11]; at 3.7 µM -5% | [11]; [16] -12% | [11]; at 11.0 µM -11% | [11]; at 33.0 µM -12% | [11]; [17] -8% | [11]; at 50.0 µM 13.2% | [11]; at 100.0 µM 21% | [12]; at 1.2 µM -2% | [12]; at 3.7 µM 7% | [12]; at 11.0 µM 0% | [12]; at 33.0 µM 5% | [12]; at 100.0 µM 25% | [13]; at 1.2 µM 15% | [13]; at 3.7 µM 41% | [14]; [16] 14%
active: [1]; at 33.0 µM 86% | [1]; at 100.0 µM 94% | [3]; at 11.0 µM 73% | [3]; at 33.0 µM 93% | [3]; at 100.0 µM 96% | [5]; at 33.0 µM 89% | [5]; [17] 94% | [5]; at 50.0 µM 92.8% | [5]; at 100.0 µM 95% | [6]; [17] 75% | [6]; at 100.0 µM 91% | [7]; at 100.0 µM 89% | [8]; [17] 83% | [8]; at 50.0 µM 84.5% | [10]; [17] 71% | [13]; at 11.0 µM 72% | [13]; at 33.0 µM 88% | [13]; at 100.0 µM 93% | [14]; [17] 86% | [14]; at 50.0 µM 82.1%

CN(C)c1ccc(N=Nc2ccncc2)cc1
inactive: [1]; at 1.2 µM 1% | [1]; at 3.7 µM 1% | [1]; at 11.0 µM 15% | [1]; at 33.0 µM 33% | [2]; at 1.2 µM -7% | [2]; at 3.7 µM -3% | [2]; at 11.0 µM -1% | [2]; at 33.0 µM -1% | [2]; at 100.0 µM 40% | [3]; at 1.2 µM 3% | [3]; at 3.7 µM 12% | [3]; at 11.0 µM 64% | [4]; at 1.2 µM -2% | [4]; at 3.7 µM 12% | [4]; at 11.0 µM 31% | [4]; at 33.0 µM 35% | [4]; at 100.0 µM 49% | [5]; at 1.2 µM 8% | [5]; at 3.7 µM 11% | [5]; [16] -86% | [5]; at 11.0 µM 31% | [5]; at 33.0 µM 55% | [5]; [17] 27% | [6]; at 1.2 µM -2% | [6]; at 3.7 µM 7% | [6]; [16] -41% | [6]; at 11.0 µM 19% | [6]; at 33.0 µM 18% | [6]; [17] -3% | [6]; at 50.0 µM 53.1% | [6]; at 100.0 µM 67% | [7]; at 1.2 µM 9% | [7]; at 3.7 µM 31% | [7]; at 11.0 µM 51% | [7]; at 33.0 µM 47% | [7]; at 100.0 µM 52% | [8]; [16] -19% | [8]; [17] 32% | [9]; at 1.2 µM 13% | [9]; at 3.7 µM 22% | [9]; at 11.0 µM 37% | [9]; at 33.0 µM 38% | [9]; at 100.0 µM 36% | [10]; [16] -36% | [10]; [17] 2% | [10]; at 50.0 µM 37.1% | [11]; at 1.2 µM 4% | [11]; at 3.7 µM 22% | [11]; [16] -13% | [11]; at 11.0 µM 60% | [12]; at 1.2 µM 3% | [12]; at 3.7 µM 7% | [12]; at 11.0 µM 22% | [12]; at 33.0 µM 23% | [12]; at 100.0 µM 20% | [14]; [16] -82% | [14]; [17] 4% | [14]; at 50.0 µM 67.7% | [15]; at 1.2 µM 6% | [15]; at 3.7 µM 24% | [15]; at 11.0 µM 35% | [15]; at 33.0 µM 19% | [15]; at 100.0 µM 31%
active: [1]; at 100.0 µM 71% | [3]; at 33.0 µM 87% | [3]; at 100.0 µM 82% | [5]; at 50.0 µM 82.3% | [5]; at 100.0 µM 77% | [8]; at 50.0 µM 70.6% | [11]; at 33.0 µM 78% | [11]; [17] 73% | [11]; at 50.0 µM 86.5% | [11]; at 100.0 µM 86%

O=C1C=C(Cl)C(=O)C(c2ccc(Cl)cc2)=C1
active: [1]; at 33.0 µM 98% | [1]; at 100.0 µM 96% | [2]; at 33.0 µM 97% | [2]; at 100.0 µM 97% | [3]; at 11.0 µM 83% | [3]; at 33.0 µM 98% | [3]; at 100.0 µM 96% | [4]; at 11.0 µM 82% | [4]; at 33.0 µM 98% | [4]; at 100.0 µM 97% | [5]; at 33.0 µM 97% | [5]; [17] 97% | [5]; at 50.0 µM 91.5% | [5]; at 100.0 µM 97%
inactive: [1]; at 1.2 µM -33% | [1]; at 3.7 µM -7% | [1]; at 11.0 µM 11% | [2]; at 1.2 µM 1% | [2]; at 3.7 µM 5% | [2]; at 11.0 µM 21% | [3]; at 1.2 µM 40% | [3]; at 3.7 µM 49% | [4]; at 1.2 µM 2% | [4]; at 3.7 µM 39% | [5]; at 1.2 µM -4% | [5]; at 3.7 µM -1% | [5]; [16] 21% | [5]; at 11.0 µM 44% | [6]; at 1.2 µM 0% | [6]; at 3.7 µM 34%

— PubChem BioAssay (NCI)
